LGR2 inh: inhibitors of bursicon-induced LGR2 CRE-luciferase signal, primary screen, cell-based, HEK293, CRE-luciferase reporter, bursicon stimulation; Drosophila bursicon receptor LGR2 (rickets); bursicon-stimulated, 4 h; inhibition, % at 9.99 µM; 380,000 compounds, 0.35% hits; AID 720647, 2013;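 active means drop in luminescence signal, shown as inhibition above about 50% in the replicate tests, limit read from the data, passing the limit was not always enough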;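 further: agonist challenge used bursicon conditioned medium at about half maximal strength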
HSP90 refold inh: HSP90 inhibitors, primary screen, cell lysate, luminescence; inhibition, % at 5.6 µM; Rabbit reticulocyte lysate, luciferase refolding luminescence, 3 h; 290,000 compounds, 0.91% hits; AID 1789, 2009; Heat shock protein HSP 90 (rabbit reticulocyte lysate; luciferase refolding);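 active means inhibition above the screen-wide mean plus 3 SD, computed separately per campaign, cut at about 16% in these data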;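 further: 0% = DMSO wells and 100% = 60 µM geldanamycin wells; inhibitors lower the luminescence because luciferase stays unfolded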
SENP6 block: SENP6 protease inhibitors, primary screen, biochemical, luminescence, uHTS; AID 2599, 2010; inhibition, % at 10 µM; Sentrin-specific protease 6 (Homo sapiens), Q9GZR1; Recombinant SENP6 catalytic domain, aminoluciferin luminescence; 330,000 compounds, 1.8% hits;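 active means inhibition above about 50% at the single tested dose, limit read from the data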;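 further: plate controls were DMSO wells with enzyme for no effect and DMSO wells lacking enzyme for full effect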
Target sequence (Q9GZR1 628-1112 limits assumed): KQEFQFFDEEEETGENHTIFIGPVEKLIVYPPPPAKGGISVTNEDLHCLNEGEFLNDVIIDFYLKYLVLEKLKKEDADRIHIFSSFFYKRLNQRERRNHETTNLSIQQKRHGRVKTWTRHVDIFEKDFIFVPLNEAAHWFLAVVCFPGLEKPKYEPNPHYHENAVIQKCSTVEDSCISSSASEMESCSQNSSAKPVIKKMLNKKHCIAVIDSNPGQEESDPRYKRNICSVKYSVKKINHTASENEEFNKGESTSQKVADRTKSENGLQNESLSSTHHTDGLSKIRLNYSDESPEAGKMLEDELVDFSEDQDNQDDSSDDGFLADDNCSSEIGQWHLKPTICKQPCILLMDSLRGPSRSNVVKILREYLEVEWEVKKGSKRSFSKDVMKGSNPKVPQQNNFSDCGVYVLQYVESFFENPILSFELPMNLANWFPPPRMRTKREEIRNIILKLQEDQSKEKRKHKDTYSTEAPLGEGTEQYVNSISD
SENP8 block-1: human SENP8 protease inhibitors, primary screen, biochemical, fluorescence, Nedd8 protein substrate, uHTS; recombinant SENP8; inhibition, % at 20 µM; 360,000 compounds, 0.64% hits; Sentrin-specific protease 8 (Homo sapiens), Q96LD8; in the data active means inhibition mostly above about 40%, no sharp cut-off; inactive means mostly below about 27%
SENP7 inh: SENP7 protease inhibitors, primary screen, biochemical, luminescence, uHTS. 330,000 compounds, 1.5% hits. inhibition, % at 5 µM. recombinant SENP7, Z-RLRGG-aminoluciferin luminescence, 40 min. Sentrin-specific protease 7 (Homo sapiens), Q9BQF6;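 active means inhibition above about 50% at the single test dose, limit read from the data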;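 further: plate controls were DMSO with enzyme for no effect and no enzyme buffer wells for full effect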
SENP8 block-2: SENP8 protease inhibitors, primary screen, biochemical, luminescence; inhibition, % at 10 µM; AID 2540, 2010; purified SENP8, Z-RLRGG-aminoluciferin cleavage; Sentrin-specific protease 8 (Homo sapiens), Q96LD8; 330,000 compounds, 1.2% hits; in the data active means inhibition above about 50%
HSP90 confirm: HSP90 inhibitors, confirmation, cell lysate, luminescence. AID 1846, 2009. rabbit reticulocyte lysate, luciferase refolding luminescence, 3 h. 2,300 compounds, 64% hits. inhibition, % at 5.9 µM. shares compounds with HSP90 refold inh; in the data active means inhibition above about 18%;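 further: 0% = vehicle wells and 100% = reference inhibitor wells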
luciferase ctr: firefly luciferase inhibitors, HSP90 counter-screen, confirmation, artefact control for HSP90 inhibitor project, biochemical, luminescence, triplicate; shares compounds with HSP90 refold inh; purified native firefly luciferase; 2,300 compounds, 48% hits; AID 1847, 2009; inhibition, % at 5.9 µM;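 active means inhibition above the mean inhibition of all tested sample wells plus 3 SD, cut at about 10% in these data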;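 further: 0% = DMSO with luciferase and 100% = wells lacking luciferase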
SENP8 conf: SENP8 protease inhibitors, retest, confirmation, biochemical, luminescence, single concentration | shares compounds with SENP7 inh | Recombinant SENP8, Z-RLRGG-aminoluciferin luminescence, 60 min | inhibition, % at 12.5 µM | 6,200 compounds, 40% hits | AID 488912, 2010;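 active means mean inhibition across replicates above about 50%, limit read from the data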
SENP6 confirm: SENP6 protease inhibitors, confirmation, biochemical, luminescence, single concentration. recombinant SENP6, Z-RLRGG-aminoluciferin luminescence. AID 488915, 2010. inhibition, % at 12.5 µM. 6,200 compounds, 58% hits. shares compounds with SENP7 inh
SENP7 confirm: SENP7 protease inhibitors, retest, confirmation, biochemical, luminescence, single concentration | shares compounds with SENP7 inh | recombinant SENP7, Z-RLRGG-aminoluciferin luminescence, 40 min | inhibition, % at 12.5 µM | 6,200 compounds, 69% hits | AID 488917, 2010
Casp3 SENP sel: caspase-3 protease inhibitors, confirmation, selectivity assay for SENP inhibitor project, biochemical, single concentration | purified caspase-3, Z-DEVD-aminoluciferin luminescence, 60 min | inhibition, % at 12.5 µM | AID 488918, 2010 | shares compounds with SENP7 inh | 6,200 compounds, 60% hits;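 active means mean inhibition above about 50%, limit read from the data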;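 further: plate controls were enzyme with DMSO for no effect and wells without caspase-3 for full effect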
Target sequence (P42574 28-227 limits assumed): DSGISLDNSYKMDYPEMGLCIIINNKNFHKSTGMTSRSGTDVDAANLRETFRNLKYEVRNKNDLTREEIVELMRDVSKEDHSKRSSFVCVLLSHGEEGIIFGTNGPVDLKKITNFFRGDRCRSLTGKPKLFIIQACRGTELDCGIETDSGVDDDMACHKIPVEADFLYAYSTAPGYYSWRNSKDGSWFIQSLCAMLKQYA
SENP luc ctr: interferes with luciferase luminescence in SENP counter-screen; shares compounds with SENP7 inh; Pre-incubated SENP8/Z-RLRGG-aminoluciferin, luciferase luminescence interference; inhibition, % at 12.5 µM; 6,200 compounds, 39% hits;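 active means mean inhibition above about 50% when retested at one dose, limit read from the data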;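 further: plate controls were DMSO wells with completed reaction for no effect and substrate without enzyme for full effect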
The depositor's hits bear a star; ? = inconclusive; . = no result given. Most compounds without a hit are left out; they make up all but 2.3% or so of the library.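 How the source made its calls, unless noted: active means mean inhibition above about 50% in the one-dose retest (limit read from the data); inactive means the rest.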

SMILES	LGR2 inh	HSP90 refold inh	SENP6 block	SENP8 block-1	SENP7 inh	SENP8 block-2	HSP90 confirm	luciferase ctr	SENP8 conf	SENP6 confirm	SENP7 confirm	Casp3 SENP sel	SENP luc ctr
Cc1ccc(-c2nc(-c3ccccn3)no2)cc1[N+](=O)[O-]	?	29.7*	92.0*	12.5	88.5*	84.7*	57.8*	52.3*	62.9*	82.9*	88.2*	84.8*	22.8
CCS(=O)(=O)Nc1ccc2c(c1)C(=O)N(C)[C@H]1CC[C@H](CC(=O)NCCOC)O[C@H]1CO2	-3.8	.	.	.	.	.	.	.	.	.	.	.	.
CCCc1ccc(OCc2ccc(C(=O)O)o2)c(OC)c1	.	81.0*	74.8*	7.6	54.0*	68.8*	81.6*	40.9*	74.2*	73.4*	92.5*	15.4	82.8*
O=C(O)c1ccc(N=Nc2c(O)ccc3ncccc23)cc1	29.5	53.5*	96.7*	37.7	100.4*	96.9*	53.7*	19.7*	98.6*	99.2*	102.3*	89.1*	61.7*
CCOc1ccc(NC(=O)c2[nH]c(C)c(C(C)=O)c2C)cc1	-25.4	19.4*	50.3*	17.1	58.7*	41.4	12.3	-2.5	56.7*	50.3*	81.0*	74.8*	62.1*
C[C@H](CO)N1C[C@H](C)[C@H](CN(C)S(=O)(=O)c2ccc(Cl)cc2)Oc2ccc(NC(=O)Nc3ccc(F)cc3)cc2CC1=O	9.1	.	.	.	.	.	.	.	.	.	.	.	.
CNC(=O)C[C@H]1CC[C@@H]2[C@H](COC[C@@H](O)CN2Cc2ccc(Cl)c(Cl)c2)O1	14.0	.	.	.	.	.	.	.	.	.	.	.	.
C[C@H](CO)N1C[C@H](C)[C@@H](CN(C)C(=O)Nc2ccc3c(c2)OCO3)OCCCC[C@H](C)Oc2ccc(NS(C)(=O)=O)cc2C1=O	-9.6	.	.	.	.	.	.	.	.	.	.	.	.
O=C1/C(=C/N(C(=O)c2ccco2)c2ccc(Br)cc2)Sc2ccccc21	.	17.4*	90.0*	-109.3	79.5*	84.4*	57.2*	60.7*	11.3	51.0*	71.5*	44.5	40.4
C[C@H](CO)N1C[C@H](C)[C@H](CN(C)S(=O)(=O)c2ccc(F)cc2)Oc2c(NC(=O)c3cnccn3)cccc2C1=O	-5.7	.	.	.	.	.	.	.	.	.	.	.	.
COc1cccc(C(=O)O/N=C(\N)c2ccccn2)c1	101.0*	66.8*	97.1*	3.7	98.2*	95.0*	85.2*	90.7*	97.4*	97.9*	102.2*	98.3*	97.7*
Cc1cc(N2CCOCC2)n2ncc(-c3ccccc3)c2n1	.	51.0*	47.2	-260.0	57.2*	40.0	67.1*	62.4*	55.1*	55.0*	84.5*	63.1*	29.7
Cc1ccc(C(=O)Nc2ccc3c(c2)OCCO3)c(C)c1	92.8*	65.5*	90.9*	-0.8	89.1*	81.5*	82.5*	76.5*	88.3*	88.0*	97.4*	92.8*	87.4*
O=C(N[C@H]1C=C[C@H](CC(=O)N2CCCCC2)O[C@H]1CO)c1ccccn1	7.6	.	.	.	.	.	.	.	.	.	.	.	.
N/C(=N\OC(=O)/C=C/c1ccccc1)c1ccccn1	31.5	19.4*	94.9*	-2.4	95.9*	88.1*	14.6	73.0*	89.1*	89.5*	100.4*	93.5*	92.7*
Cc1c(C)c2ccc(OCC(=O)Nc3ccccn3)c(C)c2oc1=O	100.1*	95.6*	97.6*	-260.0	100.5*	92.2*	100.2*	91.0*	58.6*	88.5*	38.9	92.6*	19.9
C[C@H]1CCCCO[C@@H](CN(C)C(=O)c2ccccc2)[C@@H](C)CN([C@@H](C)CO)C(=O)c2cc(NC(=O)Cc3ccccc3)ccc2O1	22.4	.	.	.	.	.	.	.	.	.	.	.	.
O=C(NNc1cc(N2CCOCC2)nc(N2CCOCC2)n1)c1ccc(Cl)c(Cl)c1	-12.4	0.7	48.8	4.9	14.1	10.5	.	.	.	.	.	.	.
c1ccc(-n2ncc3c(N4CCCCC4)ncnc32)cc1	60.9*	56.1*	84.2*	-0.3	84.4*	85.5*	79.7*	73.7*	86.4*	84.3*	96.5*	86.4*	83.5*
Cc1cc(NCCCn2ccnc2)n2ncc(-c3ccccc3)c2n1	.	33.8*	67.4*	-490.6	55.0*	38.6	62.2*	56.1*	52.7*	51.5*	81.6*	59.8*	46.0
C[C@H](CO)N1C[C@H](C)[C@H](CN(C)C(=O)NC2CCCCC2)Oc2ccc(NC(=O)NC3CCCCC3)cc2C1=O	3.4	.	.	.	.	.	.	.	.	.	.	.	.
CCOC(=O)c1cnc2cc(-c3ccc(Cl)cc3)nn2c1N	-43.5	-0.1	-4.8	-101.9	14.9	-12.5	.	.	.	.	.	.	.
Cc1cc(C)c2nc(NC(=O)c3ccco3)sc2c1	2.3	18.3*	76.5*	-213.9	80.2*	80.2*	38.8*	33.0*	10.7	72.9*	91.7*	60.7*	15.9
CO[C@H]1CN(C)C(=O)c2cc(NC(=O)c3cccc(F)c3)ccc2OC[C@H](C)NC[C@H]1C	-5.9	.	.	.	.	.	.	.	.	.	.	.	.
Cc1ccc(NC(=O)O/N=C/c2c(C)nn(C(C)(C)C)c2C)cc1Cl	99.2*	86.0*	52.4*	13.3	51.6*	47.4	86.9*	87.7*	10.1	46.2	41.5	1.0	-2.8
COc1ccc2sc(NC(=O)c3ccco3)nc2c1	75.1*	55.6*	89.8*	-193.4	6.7	87.2*	60.5*	48.0*	86.7*	90.4*	97.4*	90.9*	85.9*
